Measured values reported in PubChem BioAssay (NCI).
This is part of a sample that, as a whole, favours compounds with a hit. Of some 83,000 tested, about 20% had one in any assay.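 Compound tested at a single concentration for 48 hours in 96-well plates; a percent growth value below 10 was scored as active.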 A number with no mark means an inactive call. The source made the active and inactive calls.

Experiments:
Assay in all cases: NCI-60 one-dose screen, 48 h (100 = growth as untreated, 0 = no growth, -100 = all killed)
Conditions in all cases: 10 µM unless noted
HT29 colon = system: HT29 colon
SNB-19 CNS = system: SNB-19 CNS
U251 CNS = system: U251 CNS
PC-3 prostate = system: PC-3 prostate
SK-MEL-5 melanoma = system: SK-MEL-5 melanoma
UACC-62 melanoma = system: UACC-62 melanoma
LOX IMVI melanoma = system: LOX IMVI melanoma
SK-MEL-28 melanoma = system: SK-MEL-28 melanoma
SNB-75 CNS = system: SNB-75 CNS

SMILES | growth (HT29 colon) | growth (SNB-19 CNS) | growth (U251 CNS) | growth (PC-3 prostate) | growth (SK-MEL-5 melanoma) | growth (UACC-62 melanoma) | growth (LOX IMVI melanoma) | growth (SK-MEL-28 melanoma) | growth (SNB-75 CNS)
COc1cc2cc(Oc3ccc(NC(=O)c4cccc(C(F)(F)F)c4)cc3)c(C)nc2cc1OCCN(C)C | 27.5% | 94.2% | 63.4% | 74.2% | -7.47% (active) | 89.4% | -81.3% (active) | 72.2% | 
Cn1c2ccccc2c2c3c(c4c5ccc(Br)cc5oc4c21)C(=O)N(O)C3=O | 86.6% | 69.5% |  | 65.8% | 75.6% | 49.2% | -88.8% (active) | 105% | 54.3%
CN(C)C(=O)c1ccccc1-n1cnc2ccccc2c1=O | 103% | 95.2% | 99.3% | 97.2% | 101% | 96.9% |  | 103% | 
CC(=O)Nc1ccc(C)c(Nc2cc(-c3ccc(-n4cccn4)cc3)[nH]n2)c1 | 27.8% | 45.7% |  | 65.3% | 53.6% | 46.7% | 60% | 61% | 64.2%
CC(C)C[C@H]1C(=O)O[C@H](C(C)C)C(=O)N(C)[C@@H](C(C)C)C(=O)O[C@H](C(C)C)C(=O)N(C)[C@@H](C(C)C)C(=O)O[C@H](C(C)C)C(=O)N1C | 8.39% (active) | 22.4% |  | 14.5% | -32% (active) | 9.49% (active) | 9.57% (active) | 38.2% | 7.5% (active)
O=S(=O)(Nc1ccc(C2CC2)cc1)c1ccc(-c2cnc(C3CC3)o2)cc1 | 38.4% | 73.7% | 68.7% | 63.1% | 74.7% | 48.5% | 55.7% | 73.2% | 53.8%
Cc1cc(-c2ccc3nc(N)sc3c2)nc2ccc3[nH]ncc3c12 | 21.1% | 39.8% | 29.3% | 62.5% | 26.3% | 21.9% | 43.8% | 38.4% | -12.7% (active)
CC[C@@](C)(NC(=O)C(C)(C)NC(=O)[C@@H](NC(=O)[C@@H]1CCCN1C(=O)C(C)(C)NC(=O)[C@H](CC(C)C)NC(=O)CNC(=O)C(C)(C)NC(=O)[C@@H](NC(=O)C(C)(C)NC(=O)[C@H](CCC(N)=O)NC(=O)[C@H](C)NC(=O)C(C)(C)NC(=O)[C@H](C)NC(=O)C(C)(C)NC(=O)[C@H](C)NC(=O)C(C)(C)NC(C)=O)C(C)C)C(C)C)C(=O)N[C@@H](CCC(N)=O)C(=O)N[C@@H](CCC(N)=O)C(=O)N[C@H](CO)CC1CCCCC1 | 23% [5 µM] | 24.3% [5 µM] | 29.2% [5 µM] | 15.5% [5 µM] | -43.5% [5 µM] (active) | 31.1% [5 µM] | 0.772% [5 µM] (active) | 26.9% [5 µM] | 13.4% [5 µM]
Nc1nc(-c2cccc([N+](=O)[O-])c2)c(N=Nc2ccccc2Cl)s1 | 87.1% | 82% | 43.9% | 64.9% | 80.8% | 71.6% | 25.3% | 93.7% | 76.8%
CN1CCN(c2ccc(C(=O)/C=C/c3ccc(Cl)c(C(F)(F)F)c3)cc2)CC1 | 11.6% | 73.7% | 38.4% | 43.4% | 74.3% | 75.4% | 12.8% | 87.2% | 65.3%
Oc1ccccc1-c1nnc(SCc2ccc(O)c3ncccc23)o1 | 102% | 29.1% | 23.6% | 19.2% | -4.08% (active) | 30.2% | 39.1% | 51.2% | 
Cc1ccc(C2CC(c3ccc(Nc4nc(NCCO)nc(Nc5ccc(Cl)cc5)n4)cc3)=Nc3c(N)nc(N)nc3N2)cc1 (stereo unspecified) | -90.8% (active) | -90.3% (active) | -96.8% (active) | -32.7% (active) | 67.5% | 107% | -93.9% (active) | 110% | 112%
C(=C(\C1=NCCN1)n1cnc2ccccc21)/c1ccc2ccccc2c1 | 91.7% | 81.3% | 87.3% | 33.5% | 63% | 77.2% | 71.5% | 79.4% | 72.9%
Cc1ccc(/C=C/CC(=O)Nc2ccc(C(=O)Nc3ccc(F)cc3N)cc2)cn1 | 36.1% | 73.7% | 61.1% | 53% | 69.3% | 51.3% | 49.3% | 55.6% | 74.8%
C=C(C)[C@@H]1CC[C@]2(C(=O)NCCCN(CCC#N)CCC#N)CC[C@]3(C)[C@H](CC[C@@H]4[C@@]5(C)CCC(=O)C(C)(C)[C@@H]5CC[C@]43C)[C@@H]12 | 106% | 88.9% | 97.7% | 93.1% | 99.1% | 88.3% | 99.3% | 104% | 99.9%
CN1CCN(c2ccc(C(=O)Nc3cccc(-c4cn(-c5ccc(S(N)(=O)=O)cc5)nn4)c3)cc2C(F)(F)F)CC1 | 16.7% | 86.6% | 59.6% | 69.8% | 90.6% | 82.7% | 23.1% | 72.7% | 64.9%
CCN1C(=O)N(CC)C2SC(N/N=C/c3cccs3)=NC21 (stereo unspecified) | 1.59% (active) | 25.9% | 10.2% | 28.4% | -5.21% (active) | 36.7% | 8.77% (active) | 54.2% | 50.6%
IP(CCCCCCCCCCSc1n(Cc2ccc3ccccc3c2)c(-c2ccccc2)c(-c2ccccc2)[n+]1Cc1ccc2ccccc2c1)(c1ccccc1)(c1ccccc1)c1ccccc1 | -59.4% (active) | -84.8% (active) | -68.5% (active) | -80.4% (active) | -98.3% (active) | -73.6% (active) | -78.1% (active) | -83.7% (active) | -52.6% (active)
Oc1ccc(CSc2nnc(-c3ccncc3)n2-c2ccccc2)c2cccnc12 | 96% | 12.7% | 15.8% | 18.9% | 1.83% (active) | -4.64% (active) | 20.4% | 29.4% | 
N#Cc1c(-c2ccccc2)cc(-c2c[nH]c3ccccc23)nc1-c1c[nH]c2ccccc12 | 103% | 97.6% | 94.3% | 92.4% | 99.2% | 94.9% | 100% | 110% | 81.2%
CN1C(=O)N(C)C2Nn3c(s/c(=C\c4ccccn4)c3=O)=NC21 (stereo unspecified) | 110% | 100% | 105% | 99.1% | 102% | 90.6% | 99.6% | 104% | 105%
CCN1C(=O)N(CC)C2SC(N/N=C/c3ccccc3)=NC21 (stereo unspecified) | -0.975% (active) | 27.3% | 17.1% | 28% | 12.1% | 37% | 17.3% | 58.1% | 37.4%
O=C1NC(=O)/C(=C/c2ccc(OCc3cc4ccccc4nc3Cl)cc2)S1 | 117% | 100% | 101% | 92% | 84.4% | 83.7% | 56.4% | 104% | 
COc1ccc(C2C(C#N)=C(N)Oc3c2sc2ccc(C)cc32)cc1 (stereo unspecified) | 25.3% | 38.6% | 26.9% | 33.1% | 2.75% (active) | 23.4% | 38% | 55.6% | -3.3% (active)
Cc1cn(-c2cc(NC(=O)c3cncc(C#Cc4cnc5ccc(OCCCS(C)(=O)=O)nn45)c3)cc(C(F)(F)F)c2)cn1 | 16.1% | 18.8% | 26.8% | 52.8% | 2.76% (active) | 21.4% | 9.26% (active) | 31.5% | 13.6%
COc1ccc([C@H]2c3[nH]c4ccccc4c3C[C@@H]3C(=O)N(C4CCN(Cc5ccccc5)CC4)CC(=O)N23)c(OC)c1 | 43.1% | 83.1% | 75.8% | 48.1% | 73.7% | 87.2% | 58.7% | 85.1% | 83.1%
COc1ccc(-c2oc3cc(O)cc(O)c3c(=O)c2OC)cc1O | 57% | 28.2% | 15.6% | 24.1% |  |  | 36.8% |  | -24.3% (active)
O=c1[nH]c2cc(Cl)ccc2n1C1CCN(c2ccc3nnc(Cl)n3n2)CC1 | 93.2% | 92.6% |  | 82% | 91.6% | 75.8% | 99.1% | 91.1% | 73.1%
Nc1c(C(=O)c2ccccc2)sc2nc(-c3cnccn3)cc(-c3cccs3)c12 | 107% | 96.5% |  | 100% | 103% | 87.1% | 101% | 106% | 
